Several values for one entry are separate records, joined by “and”; a condition that tells them apart may be missing. Equal values may be shown once. Activity calls are given as the source filed them. Unless noted, the rule behind the calls is not given here.
Tests used:
[1] = viability loss with induced miR-34 in A549 – imaging, A549 dox-inducible miR-34, nuclei and caspase counts, primary screen (AID 1347080;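 active = compounds whose cell count with miR-34 switched on is under 0.7 times the count with it off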); conditions: A549 miR-34 inducible, Hoechst nuclei count, 48 h
[2] = chitosan synthesis blockers in C. neoformans – flow cytometry, Cibacron Brilliant Red staining (AID 1347148); conditions: Cryptococcus neoformans chitosan, stronger effect = lower value; at 10 µM unless noted;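 note: compound exposure lasted three days at 37 degrees C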
[3] = MELAS cybrid and Rieske KO viability enhancers – cell-based, MELAS cybrids, Rieske KO mouse fibroblasts, CellTiter-Glo, primary screen (AID 1508586;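 active = mean z-score across replicates of 1.96 or higher in either the MELAS or the Rieske mutant cell line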;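 note: z relative to plate mean and SD of compound and empty wells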); conditions: low glucose
[4] = compounds altering circadian rhythm period length – cell-based, LOPAC library, luminescence reporter (AID 2774); conditions: circadian reporter cells, at 7 µM, actives lie on both sides;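 note: values are relative to mean of DMSO wells on each plate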
[5] = test system: Hepatitis C virus NS3 helicase; assay: blockers of NS3h binding to ssDNA – biochemical, fluorescence polarization, LOPAC1280 library, primary screen (AID 687035; in the data active = inhibition above about 37%); conditions: Purified HCV NS3 helicase, Cy5-dT15 ssDNA binding fluorescence polarization; stronger effect = higher value; concentration not given here
[6] = compounds altering Cy5-DNA-NS3h complex signal – biochemical, LOPAC1280, artefact control for HCV NS3 helicase inhibitor project (AID 687037); conditions: Cy5-DNA-NS3h complex fluorescence interference counterscreen
[7] = blockers of cellular phospholipid synthesis – cell-based, LOPAC library, screen 4, primary screen (AID 1347384); conditions: animal cells, phospholipid biosynthesis inhibition screen; at 10 µM
[8] = galactose survival enhancers in mitochondrial complex I cybrids – cell-based, galactose medium, ATP luminescence, primary screen (AID 1645843;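 active = z-score of at least 1.8 in each of two replicates, scored against plate mean and spread of sample wells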;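 note: positive z means more ATP and so rescue of galactose-driven cybrid death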); conditions: complex I mutant cybrid cells, 72 h, stronger effect = higher value
[9] = compounds altering viability of human ES cells (AID 493140); conditions: human embryonic stem cell survival screen; stronger effect = higher value;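 note: cells exposed to compounds for four days before counting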
[10] = stronger effect = lower value, cell number ratio, induced over uninduced
[11] = measured here: relative caspase fold change +Dox/-Dox
[12] = measured here: total cells with miR-34 induction, stronger effect = lower value
[13] = measured here: total cells without miR-34 induction

Structure (SMILES) | fold change [1, 10] | fold change [1, 11] | cell count [1, 12] | cell count [1, 13] | fold fluorescence [2] | z-score ([3]; MELAS cybrid survival, CellTiter-Glo 48 h, stronger effect = higher value) | z-score ([3]; Rieske KO mouse fibroblast survival, CellTiter-Glo 72 h) | period change [4] | inhibition [5] | fluorescence ratio (interference) [6] | outcome [7] | z-score [8] | survival [9]
CC(=O)OCOC(=O)CN(CC(=O)OCOC(C)=O)c1ccccc1OCCOc1ccccc1N(CC(=O)OCOC(C)=O)CC(=O)OCOC(C)=O | 1.04 (inactive) and 0.871 (inactive) | 1.07 and 0.533 | 2560 and 5870 | 2460 and 6740 | 5.04 [at 65.4 µM] (inactive) | -0.31 (inactive) | 0.894 | – | – | – | – | – | –
C[C@H](CCCO)[C@H]1CC[C@H]2[C@@H]3[C@H](O)C[C@H]4C[C@H](O)CC[C@]4(C)[C@H]3C[C@H](O)[C@]12C | 0.949 (inactive) | 1.07 | 5800 | 6110 | – | – | – | – | – | – | – | – | –
Nc1ccc2c3c(cccc13)C(=O)NC2=O | 0.949 (inactive) and 1.13 (inactive) | 1.39 and 0.672 | 8220 and 6020 | 8660 and 5330 | 4.37 [at 235.6 µM] (inactive) | – | – | 0.025 h (inactive) | -1% (inactive) | 1 (inactive) | inactive | 0.605 (inactive) | –
CCCCCCCCCCCCC/C=C/[C@@H](O)[C@H](CO)NCCCCCCCC | 0.925 (inactive) and 1 (inactive) | 1.2 and 0.737 | 5120 and 5820 | 5540 and 5810 | 10.3 (inactive) | – | – | – | – | – | – | – | 61.3 (inactive)
O=c1oc(Cl)c(Cl)c2ccccc12 | 1.11 (inactive) and 1.06 (inactive) | 1.14 and 0.927 | 6300 and 1380 | 5680 and 1300 | 6.4 [at 232.5 µM] (inactive) | – | – | -0.015 h (inactive) | -3% (inactive) | 1 (inactive) | inactive | -1.02 (inactive) | –
CS(=O)(=O)Nc1ccc([N+](=O)[O-])cc1OC1CCCCC1 | 0.816 (inactive) and 0.974 (inactive) | 1.1 and 1.38 | 4510 and 5650 | 5530 and 5800 | 5.81 [at 159.1 µM] (inactive) | – | – | – | – | – | – | – | –
NCCNS(=O)(=O)c1cccc2c(Cl)cccc12 | 1.01 (inactive) and 0.93 (inactive) | 0.86 and 1.13 | 9070 and 4030 | 9000 and 4330 | 10.8 [at 175.6 µM] (inactive) | – | – | – | -2% (inactive) | 1 (inactive) | inactive | -0.845 (inactive) | –
CC(C)(C)c1cc(/C=C(\C#N)C(N)=S)cc(C(C)(C)C)c1O | 1.09 (inactive) and 1.17 (inactive) | 1.31 and 0.937 | 4070 and 1820 | 3720 and 1560 | 11.2 [at 158 µM] (inactive) | – | – | 0.535 h (inactive) | 5% (inactive) | 1 (inactive) | active | -1.35 (inactive) | 106 (inactive)

— PubChem BioAssay
